Rin1-Abl PPI inh: inhibitors of Rin1-Abl protein binding, primary screen, biochemical, TR-FRET; Tyrosine-protein kinase ABL1 (Homo sapiens) + Ras and Rab interactor 1 (Homo sapiens), …; 0.4% of 360,000 active; inhibition, % at 7.35 µM; in the data active means inhibition above about 5%, passing the limit was not always enough
Target sequence (P00519 whole entry, looked up): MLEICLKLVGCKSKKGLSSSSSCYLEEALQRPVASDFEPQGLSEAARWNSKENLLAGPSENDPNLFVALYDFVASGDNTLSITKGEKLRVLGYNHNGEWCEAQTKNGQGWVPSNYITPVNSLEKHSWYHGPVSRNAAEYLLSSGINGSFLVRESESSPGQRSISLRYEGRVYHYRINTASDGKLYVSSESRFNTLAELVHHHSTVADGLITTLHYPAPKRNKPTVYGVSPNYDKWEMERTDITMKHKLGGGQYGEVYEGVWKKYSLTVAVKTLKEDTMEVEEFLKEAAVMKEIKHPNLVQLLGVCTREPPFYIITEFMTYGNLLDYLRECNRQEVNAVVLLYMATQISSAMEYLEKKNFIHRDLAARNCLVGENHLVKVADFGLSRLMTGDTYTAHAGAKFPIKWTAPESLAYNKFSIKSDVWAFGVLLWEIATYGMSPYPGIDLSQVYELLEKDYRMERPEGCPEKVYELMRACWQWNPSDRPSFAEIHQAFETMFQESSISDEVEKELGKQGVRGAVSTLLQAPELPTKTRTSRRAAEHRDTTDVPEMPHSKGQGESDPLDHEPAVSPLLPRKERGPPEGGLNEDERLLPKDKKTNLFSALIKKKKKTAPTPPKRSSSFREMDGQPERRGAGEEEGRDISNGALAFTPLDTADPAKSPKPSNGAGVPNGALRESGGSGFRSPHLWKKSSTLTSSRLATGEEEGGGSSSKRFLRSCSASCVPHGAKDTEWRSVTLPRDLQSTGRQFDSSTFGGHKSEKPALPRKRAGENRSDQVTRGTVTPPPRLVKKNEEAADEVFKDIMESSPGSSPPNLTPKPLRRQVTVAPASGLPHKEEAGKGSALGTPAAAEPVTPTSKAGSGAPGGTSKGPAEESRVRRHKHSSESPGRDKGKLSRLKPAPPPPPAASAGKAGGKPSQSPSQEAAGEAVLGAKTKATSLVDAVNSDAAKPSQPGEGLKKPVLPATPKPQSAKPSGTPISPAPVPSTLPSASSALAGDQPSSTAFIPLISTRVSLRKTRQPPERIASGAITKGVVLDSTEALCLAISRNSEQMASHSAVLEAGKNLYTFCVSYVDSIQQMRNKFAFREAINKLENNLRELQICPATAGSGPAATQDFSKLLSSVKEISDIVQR
Target sequence (Q13671 whole entry, looked up): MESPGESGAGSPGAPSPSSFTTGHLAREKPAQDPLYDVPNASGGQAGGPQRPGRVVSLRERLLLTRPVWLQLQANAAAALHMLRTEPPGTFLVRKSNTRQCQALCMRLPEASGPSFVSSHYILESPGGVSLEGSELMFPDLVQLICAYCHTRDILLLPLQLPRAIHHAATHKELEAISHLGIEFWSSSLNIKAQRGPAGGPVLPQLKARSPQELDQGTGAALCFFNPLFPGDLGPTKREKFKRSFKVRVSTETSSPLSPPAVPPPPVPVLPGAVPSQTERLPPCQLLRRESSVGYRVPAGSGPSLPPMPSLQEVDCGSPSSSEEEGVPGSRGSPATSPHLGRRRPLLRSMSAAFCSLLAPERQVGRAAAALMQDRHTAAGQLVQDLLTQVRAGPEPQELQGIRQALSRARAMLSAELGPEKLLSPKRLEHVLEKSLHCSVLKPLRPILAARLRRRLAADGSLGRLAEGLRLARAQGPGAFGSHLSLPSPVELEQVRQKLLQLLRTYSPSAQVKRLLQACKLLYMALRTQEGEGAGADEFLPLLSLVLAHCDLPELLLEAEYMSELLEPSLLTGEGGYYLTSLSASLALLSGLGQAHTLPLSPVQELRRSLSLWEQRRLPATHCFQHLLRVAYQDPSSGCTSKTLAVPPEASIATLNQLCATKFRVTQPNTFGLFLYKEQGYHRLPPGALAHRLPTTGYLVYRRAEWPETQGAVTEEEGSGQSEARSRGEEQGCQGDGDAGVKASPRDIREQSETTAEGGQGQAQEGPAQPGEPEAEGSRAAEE
sPLA2-III inh: human group III sPLA2 inhibitors, primary screen, biochemical, QFRET, BODIPY PC-A2 liposome substrate. AID 743126, 2013. 0.56% of 370,000 active. inhibition, % at 12.2 µM. QFRET BODIPY PC-A2 liposome hydrolysis, fluorescence. Group 3 secretory phospholipase A2 (Homo sapiens), Q9NZ20;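 active means inhibition above mean plus 3 SD of compounds lying within the high and low control bounds, cut at about 19% in these data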
ARNT TACC3 PPI: disruptors of ARNT/TACC3 protein interaction, primary screen, biochemical, AlphaScreen, single concentration. AID 623870, 2012. 0.66% of 390,000 active. inhibition, % at 9.99 µM. AlphaScreen His-ARNT PAS-B/GST-TACC3 binding, luminescence; TACC3 fragment carries E629A point mutation;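 active means mean inhibition of replicates at least 50% and at least half of replicates each reaching 50%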
AI-2 QS modul: Vibrio harveyi AI-2 quorum sensing modulators, primary screen, JMH597 strain, luminescence/OD600 ratio | AID 2094, 2009 | Vibrio harveyi JMH597 AI-2 luminescence/OD600 ratio, 9 h; stronger effect = lower value; strain lacks LuxN and CqsS sensors; 0 = neutral-control median | 0.4% of 300,000 active | activity change, % at 7.5 µM; in the data active means activity change below about -75%, passing the limit was not always enough;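 further: luminescence divided by OD600 gain over 9 h not by final OD600 alone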
JMH597 growth: Vibrio harveyi growth inhibition, confirmation, counter-screen for AI-2 quorum sensing project, JMH597 strain, OD600 absorbance | 1% of 750 active | growth inhibition, % at 7.5 µM | AID 2726, 2010 | 9 h; lacks LuxN and CqsS sensors | shares compounds with AI-2 QS modul;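 active means every replicate shows growth inhibition above 50%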
BB721 lum counter: luminescence inhibition in constitutive-on V. harveyi, confirmation, counter-screen for LuxS inhibitor project, strain BB721, luminescence readout; shares compounds with AI-2 QS modul; Vibrio harveyi BB721 luminescence, 9 h; inhibition, % at 7.5 µM; 95% of 750 active;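 active means inhibition above about 80% in every replicate, not just on average, limit read from the data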
BB721 growth: growth inhibition of V. harveyi BB721, confirmation, cytotoxicity control for AI-2 quorum sensing inhibitors, strain BB721, absorbance OD600; shares compounds with AI-2 QS modul; Vibrio harveyi BB721 growth, 9 h; growth inhibition, % at 7.5 µM; 3% of 750 active;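 active means every replicate shows growth inhibition above 50%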
JMH597 AI-2 mod: Vibrio harveyi AI-2 signaling luminescence modulation – JMH597 strain, confirmation | Vibrio harveyi JMH597 AI-2 quorum sensing luminescence, 9 h; luxN and CqsS knockout, AI-2 only | AID 2736, 2010 | 97% of 750 active | shares compounds with AI-2 QS modul | inhibition, % at 7.5 µM;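 active means every replicate shows more than 75% inhibition of signal versus neutral control wells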
Large screens that a line does not name were inactive (follow-up assays come after a bar, where shown). An excerpt weighted towards active compounds, which were near 1.5% of everything screened.

C[C@H]1CCCCO[C@@H](CN(C)C(=O)c2ccccc2)[C@@H](C)CN([C@@H](C)CO)C(=O)c2cc(NC(=O)Cc3ccccc3)ccc2O1	none (no result: Rin1-Abl PPI inh, sPLA2-III inh, AI-2 QS modul)
Cn1c2ccccc2c2cc([N+](=O)[O-])ccc21	none
C[C@@H]1CN([C@H](C)CO)C(=O)Cc2cc(NC(=O)C3CCCCC3)ccc2O[C@H]1CN(C)CC1CC1	none (no result: Rin1-Abl PPI inh, sPLA2-III inh, AI-2 QS modul)
Cc1cc(=O)oc2cc(NC(=O)CN3C(=O)NC(C)(c4ccccc4)C3=O)ccc12 (stereo not drawn)	AI-2 QS modul -84 | JMH597 growth inactive | BB721 lum counter 86 | BB721 growth inactive | JMH597 AI-2 mod 91
N#Cc1cccc(NC(=O)CN2C(=O)NC(Cc3ccccc3)C2=O)c1 (stereo not drawn)	AI-2 QS modul -84 | JMH597 growth inactive | BB721 lum counter 89 | BB721 growth inactive | JMH597 AI-2 mod 93
O=C(NC(=S)NCc1cccnc1)c1ccccc1[N+](=O)[O-]	none
COCCNC(=O)C[C@@H]1C[C@@H]2c3cc(NC(=O)c4cccnc4)ccc3O[C@@H]2[C@H](CO)O1	none (no result: Rin1-Abl PPI inh, sPLA2-III inh, AI-2 QS modul)
COc1ccc(C/C(N)=N/OC(=O)c2cccs2)cc1	AI-2 QS modul -84 | JMH597 growth inactive | BB721 lum counter 97 | BB721 growth inactive | JMH597 AI-2 mod 98
CC(C)(C)c1ccc(OCC(O)CN2CCc3ccccc3C2)cc1 (stereo not drawn)	AI-2 QS modul -82 (no result: ARNT TACC3 PPI) | JMH597 growth inactive | BB721 lum counter 81 | BB721 growth inactive | JMH597 AI-2 mod 88
O=C(C/C=N\O)Nc1ccc(Oc2ccccc2)cc1	none
C[C@H]1CN([C@@H](C)CO)C(=O)Cc2cc(NC(=O)Cc3cn(C)c4ccccc34)ccc2O[C@H]1CN(C)S(=O)(=O)c1ccc(F)cc1	none (no result: Rin1-Abl PPI inh, sPLA2-III inh, AI-2 QS modul)
COCC(=O)Nc1ccc2c(c1)C(=O)N(C)[C@@H]1CC[C@H](CC(=O)NCc3ccc(OC)cc3)O[C@H]1CO2	none (no result: Rin1-Abl PPI inh, sPLA2-III inh, AI-2 QS modul)
O=C(COc1ncnc2ccccc12)Nc1cccc([N+](=O)[O-])c1	AI-2 QS modul -96 | JMH597 growth inactive | BB721 lum counter 98 | BB721 growth inactive | JMH597 AI-2 mod 99
CN1CCN(C(=O)C[C@H]2C=C[C@@H](NC(=O)Cc3ccccn3)[C@H](CO)O2)CC1	none (no result: Rin1-Abl PPI inh, sPLA2-III inh, AI-2 QS modul)
COc1ccc(CNC(=O)Oc2ccccc2)cc1Cl	AI-2 QS modul -80 | JMH597 growth inactive | BB721 lum counter 97 | BB721 growth inactive | JMH597 AI-2 mod 97
O=C(Nc1cc(-c2ccccc2)[nH]n1)c1ccc(Cl)cc1	AI-2 QS modul -82 | JMH597 growth inactive | BB721 lum counter 96 | BB721 growth inactive | JMH597 AI-2 mod 96
COc1cccc(CSc2nnc(-c3ccc(F)cc3)o2)c1	AI-2 QS modul -91 | JMH597 growth inactive | BB721 lum counter 96 | BB721 growth inactive | JMH597 AI-2 mod 97
CC(C)c1nnc(NC(=O)CCN2C(=O)c3ccccc3C2=O)s1	AI-2 QS modul -83 | JMH597 growth inactive | BB721 lum counter 95 | BB721 growth inactive | JMH597 AI-2 mod 96
O=C(Nc1ccc2c(c1)[C@H]1C[C@@H](CC(=O)N3CCCCC3)O[C@@H](CO)[C@H]1O2)C1CCC1	none (no result: Rin1-Abl PPI inh, sPLA2-III inh, AI-2 QS modul)
COCC#Cc1cnc2c(c1)C(=O)N([C@@H](C)CO)C[C@@H](C)[C@H](CN(C)C(=O)c1ccc3c(c1)OCO3)O2	none (no result: Rin1-Abl PPI inh, sPLA2-III inh, AI-2 QS modul)
COc1ccc(NC(=O)Nc2ccc3c(c2)CC(=O)N([C@H](C)CO)C[C@@H](C)[C@@H](CN(C)C(=O)Nc2cccc4ccccc24)O3)cc1	none (no result: Rin1-Abl PPI inh, sPLA2-III inh, AI-2 QS modul)
Cc1nnc(NC(=O)Cn2nc(C)c3ccccc3c2=O)s1	AI-2 QS modul -90 | JMH597 growth inactive | BB721 lum counter 98 | BB721 growth inactive | JMH597 AI-2 mod 99
CC1(c2ccc(OC(F)F)cc2)NC(=O)N(CC(=O)Nc2ccc3c(c2)OCO3)C1=O (stereo not drawn)	AI-2 QS modul -94 | JMH597 growth inactive | BB721 lum counter 96 | BB721 growth inactive | JMH597 AI-2 mod 97
C[C@H](CO)N1C[C@H](C)[C@H](CN(C)C(=O)Nc2cccc3ccccc23)Oc2ccc(NC(=O)Nc3ccccc3)cc2CC1=O	none (no result: Rin1-Abl PPI inh, sPLA2-III inh, AI-2 QS modul)
C[C@H](CO)N1C[C@H](C)[C@H](CN(C)C(=O)C2CCCCC2)OCCCC[C@H](C)Oc2ccc(NC(=O)CCC(F)(F)F)cc2C1=O	none (no result: Rin1-Abl PPI inh, sPLA2-III inh, AI-2 QS modul)
COc1ccccc1NC(=O)/C=C\C(=O)O	none
C[C@H]1CN([C@@H](C)CO)C(=O)c2cc(NC(=O)Nc3ccc4c(c3)OCO4)ccc2O[C@H]1CN(C)S(=O)(=O)c1ccccc1	none (no result: Rin1-Abl PPI inh, sPLA2-III inh, AI-2 QS modul)
CN(C)S(=O)(=O)c1ccc(C(=O)OCC(=O)c2ccc3c(c2)NC(=O)CO3)cc1	AI-2 QS modul -95 | JMH597 growth inactive | BB721 lum counter inconclusive | BB721 growth inactive | JMH597 AI-2 mod 85
CCNC(=S)NNC(=O)c1ccncc1	none
CCCCOC(=O)CSc1nc(N)c(C#N)c(-c2ccc(OCC)cc2)c1C#N	none
CN(c1ccccc1)S(=O)(=O)c1cccc(NC(=O)Cn2cnc3ccccc3c2=O)c1	AI-2 QS modul -93 | JMH597 growth inactive | BB721 lum counter 99 | BB721 growth 88 | JMH597 AI-2 mod 99
CO[C@@H]1CN(C)C(=O)c2cc(NC(=O)C3CCCCC3)ccc2OC[C@@H](C)N(C)C[C@H]1C	none (no result: Rin1-Abl PPI inh, sPLA2-III inh, AI-2 QS modul)
COc1ccc(NC(=O)CN2C(=O)NC(C)(c3ccccc3)C2=O)cc1Cl (stereo not drawn)	AI-2 QS modul -95 | JMH597 growth inactive | BB721 lum counter 96 | BB721 growth inactive | JMH597 AI-2 mod 98
COc1ccccc1-c1ccc2n(c1=O)C[C@H]1[C@H](CO)[C@@H](C(=O)N3CCCCC3)N(C)[C@@H]21	none (no result: Rin1-Abl PPI inh, sPLA2-III inh, AI-2 QS modul)
CN(C)CC/C=C1/c2ccccc2Sc2ccc(Cl)cc21	none
COc1ccc(NC(=O)Nc2cccc3c2O[C@@H](CN(C)C(=O)Nc2ccc(OC)cc2)[C@H](C)CN([C@H](C)CO)C3=O)cc1	none (no result: Rin1-Abl PPI inh, sPLA2-III inh, AI-2 QS modul)
Fc1ccccc1CSc1nnc(-c2ccccc2)o1	AI-2 QS modul -93 | JMH597 growth inactive | BB721 lum counter 98 | BB721 growth inactive | JMH597 AI-2 mod 98
COc1ccc(S(=O)(=O)N(CCC#N)Cc2ccco2)cc1OC	none
O=C(Nc1cnn(Cc2ccc(F)cc2)c1)c1cnccn1	AI-2 QS modul -95 | JMH597 growth inactive | BB721 lum counter 98 | BB721 growth inactive | JMH597 AI-2 mod 98

Bioassay records from PubChem.
